Compounds with a hit are over-represented: about 1.1% of the library has one in this group of screens.
PKA-R1A activ – activators of PKA-R1A complex; P00514+P68181; PKA-R1A dissociation, Cy5-IP20 fluorescence polarization; scaled: DMSO 0%, 113 µM cGMP 100%; activation, % at 11.4 µM; actives 0.083% (n = 340,000);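 active = percent activation above the mean of all tested compounds plus 3 SD, cut at about 19% in these data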;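 note: higher means more PKAc released from R1A so a rise in polarization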
PKA-R2B activ – activators of human PKA-R2B complex. AID 504700. P22694+P31323. activation, % at 11.4 µM. actives 0.079% (n = 340,000). PKA-R2B holoenzyme dissociation, Cy5-IP20 fluorescence polarization; R2B truncated from residue 108, S112A mutant; 0% DMSO only, 100% 113 µM cGMP;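 active = activation above a cutoff set at the mean over all compounds plus 3 SD, cut at about 18% in these data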;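 note: higher means more holoenzyme dissociation and a rise in polarization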
Target sequence (P31323 whole entry, looked up, other chains not shown, the tested form may be a part): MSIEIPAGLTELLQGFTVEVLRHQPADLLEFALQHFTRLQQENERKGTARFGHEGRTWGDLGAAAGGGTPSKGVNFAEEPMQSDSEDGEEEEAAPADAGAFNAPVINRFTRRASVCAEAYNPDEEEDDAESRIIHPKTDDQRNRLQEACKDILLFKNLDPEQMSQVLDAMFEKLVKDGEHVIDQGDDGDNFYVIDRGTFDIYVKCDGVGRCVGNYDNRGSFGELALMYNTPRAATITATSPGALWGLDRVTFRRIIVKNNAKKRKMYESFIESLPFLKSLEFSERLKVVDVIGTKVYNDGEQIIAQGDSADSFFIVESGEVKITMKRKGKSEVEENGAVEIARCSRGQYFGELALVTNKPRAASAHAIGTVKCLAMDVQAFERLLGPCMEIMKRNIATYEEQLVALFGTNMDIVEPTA
MsrA inhibitor – bovine MsrA inhibition; purified bovine MsrA, absorbance read-out; inhibition, % at 15.5 µM; actives 0.75% (n = 360,000);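 note: 0% = vehicle wells with enzyme and 100% = reference inhibitor wells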
MsrA act – bovine methionine sulfoxide reductase A activation | purified bovine MsrA, absorbance read-out | activation, % at 10.6 µM | actives 0.3% (n = 360,000) | AID 602163; in the data active = activation above about 7.5%;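 note: 0% = vehicle and 100% = reference activator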
MsrA inh confirm – bovine MsrA inhibition, confirmed; shares compounds with MsrA inhibitor; purified bovine MsrA, absorbance read-out; inhibition, % at 15.5 µM; actives 41% (n = 2,300); AID 651822;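 note: coupled to thioredoxin reductase with NADPH and selenocystamine and DMSO as substrate; 0% = vehicle only and 100% = full effect of reference inhibitor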
* marks the source's active call; other numbers are inactive results; / = no result given. Cut-off read from the data, not from the text of the source, unless noted: active = inhibition above about 4.5%; inactive = the rest.

SMILES	PKA-R1A activ	PKA-R2B activ	MsrA inhibitor	MsrA act	MsrA inh confirm
O=c1nccc(N/N=C/c2cccc(O)c2)[nH]1	-1.5	-4.5	6.8*	-1.4	3.9
Cc1ccc(/C=N\Nc2nc3ccc(Cl)cc3[nH]2)o1	2.4	10.1	4.7*	-0.1	4.2
CCOc1ccc(C(=O)N/N=C/c2ccc(-c3ccc(S(=O)(=O)Nc4ncccn4)cc3)o2)cc1	12.1	-15.3	6.0*	-6.5	4.9*
COc1ccc(OC)c(NC(=O)COC(=O)CCc2nc3ccccc3c(=O)[nH]2)c1	-4.3	-10.4	-1.3	-1.1	/
CN(C(=O)c1ccc(NC(=O)Cc2cccc(NC(=O)C3CCCN(C(=O)C4CCCCC4)C3)c2)cc1)C1CCCC1 (stereo unspecified)	2.0	-10.9	-1.0	-2.1	/
COc1ccc(-c2ccc(/C=N/NC(=O)Cc3nnc(N)s3)o2)cc1Cl	/	/	3.2	-6.0	/
CC(Nc1cc(N2CCN(S(C)(=O)=O)CC2)ccc1[N+](=O)[O-])c1ccccc1 (stereo unspecified)	-4.7	-21.6	24.2*	-3.3	19.7*
CCCCc1c(-c2ccccc2OC)ncn1Cc1ccc(OC)c(Cl)c1	/	/	0.2	/	/
C[C@H](c1ccccc1)N1C[C@@H](COCc2ccccc2)Oc2cccc(F)c2S1(=O)=O	/	/	1.5	/	/
Cc1ccc(C2=NS(=O)(=O)N(C)C(C(=O)NCc3ccccn3)=C2)cc1	3.6	-3.8	5.2*	2.3	2.4
Nc1nnc(CC(=O)N/N=C/c2ccc(-c3ccccc3)o2)s1	-6.4	1.6	6.6*	-5.2	7.9*
O=S(=O)(c1ccc2c(c1)OCCO2)N1CCC(c2nc3ccc(Cl)cc3[nH]2)CC1	-6.5	13.6	-0.4	-11.0	/
Cc1ccc(C(=O)N/N=C/c2ccc(-c3ccc(Br)cc3[N+](=O)[O-])o2)o1	-8.6	11.3	1.2	-1.3	/
O=C(COc1ccccc1)N/N=C/c1sc(=O)n(Cc2cccc(C(=O)O)c2)c1Cl	-1.9	-4.9	2.7	-3.2	/
CC(Nc1cc(N2CCN(S(=O)(=O)N(C)C)CC2)ccc1[N+](=O)[O-])c1ccccc1 (stereo unspecified)	-16.5	-5.0	8.5*	-4.0	8.0*
COC(=O)[C@]12C[C@H](CC(=O)NCC34CC5CC(CC(C5)C3)C4)C(=O)N(Cc3ccccc3)C1=C[C@H](C(C)C)O[C@@H]2C1CC1	/	/	0.3	/	/
CCOc1ccc(N(C)S(=O)(=O)c2cc(-c3cc(C)no3)ccc2C(C)C)cc1	6.5	-7.7	10.9*	-11.2	12.1*
Cc1cc(C)c(O)c(C(=O)CC2CC(=O)NC(=O)C2)c1	/	/	-0.7	/	/
COCC(=O)N(C)[C@H]1C[C@H]2c3[nH]c4ccccc4c3CCN2C(=O)[C@H]1[C@H](C)O	-2.3	-11.1	0.9	-0.8	/
CC(=O)c1c(C)nc(-c2cccc([N+](=O)[O-])c2)n1O	2.4	-3.1	0.9	-5.7	/
Cc1cc([N+](=O)[O-])ccc1Nc1nc2ccccc2n2cnnc12	1.6	2.6	6.4*	4.6	8.3*
CCNC(=O)c1cc2c(c(-c3cccc(-c4cncnc4)c3)n1)[C@@H](CCO)N(C(C)=O)C2	/	/	1.1	1.6	/
CN(Cc1ccccc1)C1=CC(=[N+]2CCCC2)CC(C)(C)C1	-4.5	3.9	5.5*	-4.5	3.4
Cc1ccccc1-c1nnc(-c2ccc(Cl)cc2)o1	-7.9	-4.2	-1.3	-9.7	/
CCCCS(=O)(=O)N1C2=NC(C(=O)OCC)=C(C(=O)OCC)C3N(Cc4ccc(Br)cc4)c4ccccc4[C@]23C[C@H]1C(=O)OC (stereo partly specified)	/	/	2.0	/	/
SMILES	PKA-R1A activ	PKA-R2B activ	MsrA inhibitor	MsrA act	MsrA inh confirm
O=C(N/N=C/c1ccc(-c2ccc(S(=O)(=O)Nc3ncccn3)cc2)o1)c1cc2ccccc2cc1O	-0.2	-8.0	4.0	-4.4	/
O=c1c2cc(F)ccc2sn1-c1ccc(F)cc1	-7.9	-3.5	/	7.3	/
Cc1cc(C(=O)O)ccc1-n1c(C)cc(/C=C2\SC(=O)NC2=O)c1C	4.6	-1.3	5.7*	-3.4	2.8
COc1ccc(C2=NS(=O)(=O)N(C)C(C(=O)N3CCN(C)CC3)=C2)cc1	-6.4	-5.8	5.9*	-3.6	2.8
O=C(Nc1nnc(-c2ccncc2)o1)c1ccc(Br)s1	-6.8	-2.7	5.8*	-2.3	3.2
CCCCN1CC(COCc2ccccc2)Oc2cccc(Sc3ccc(OC)c(OC)c3)c2S1(=O)=O (stereo unspecified)	/	/	1.9	/	/
COc1ccc(-c2nc(C)c(C(C)=O)n2O)cc1[N+](=O)[O-]	2.2	-10.4	4.8*	-4.3	2.7
C=C1[C@H](C)CN(S(=O)C(C)(C)C)[C@H]1CCO (stereo partly specified)	/	/	-0.4	/	/
CCOc1cc(/C=N/N=C2/NC(=O)C(CC(=O)O)S2)ccc1OS(=O)(=O)c1ccc(C)cc1 (stereo unspecified)	-2.9	4.9	5.6*	-1.7	3.1
C/C(=N\Nc1nnc2c3ccccc3n(C)c2n1)c1ccc(C)o1	-2.8	8.5	5.6*	-2.5	2.0
O=C(O)/C=C/c1ccc(-c2cccc(C(F)(F)F)c2)o1	3.1	-11.9	6.0*	-6.4	3.6
O=C(CN1CCN(Cc2ccccc2)CC1)N/N=C/C=C/c1ccco1	-12.4	9.7	5.8*	-9.1	4.5
C/C(=N\Nc1nc(C)cc(C)n1)c1ccc(C)o1	/	/	1.6	-0.5	/
CCCCNC(=O)C1(C)CCCCN1C(=O)c1ccc2c(c1)CCO2 (stereo unspecified)	/	/	-1.2	-9.5	/
CC(=O)Nc1ccc(SCC(=O)c2cc(C)n(C)c2C)cc1	-4.4	-1.4	0.5	0.8	/
CN(C)c1ccc(/C=N/NC(=O)c2ccccc2)cc1	-15.8	-7.7	4.7*	-6.2	4.2
COc1ccccc1CCn1cnc(-c2ccc(F)cc2)c1C(C)C	/	/	-0.6	/	/
CCS(=O)(=O)N1CCN(c2ccc([N+](=O)[O-])c(NCc3cccnc3)c2)CC1	4.4	3.9	5.4*	-13.6	1.6
COC(=O)c1ccc(-c2ccc(/C=N/NC(=O)Cc3nnc(N)s3)o2)cc1	2.6	-7.9	4.8*	1.4	3.5
CC(=O)C1=C(O)C(=O)N(Cc2cccnc2)C1c1ccccc1 (stereo unspecified)	8.3	-1.5	6.4*	-7.4	1.7
COC(=O)CSC1=C(C#N)C(=O)NC(c2ccccc2)S1 (stereo unspecified)	-9.0	1.4	6.1*	-18.7	4.8*
COc1ccc2cc3cc(C(=O)NCc4ccco4)oc3nc2c1	-1.8	-6.5	4.8*	-3.1	2.1
CCCNC(=O)COC(=O)/C=C/c1ccc(C)o1	-3.1	-1.2	5.8*	-1.9	5.5*
COc1ccccc1C(=O)N1CCC2CCN(C(=O)c3ccccc3)C2C1 (stereo unspecified)	/	/	0.2	/	/
CCc1cc(C(=O)OCC(=O)NCCc2ccccc2)sc1C	7.2	-3.0	0.0	-5.5	/
SMILES	PKA-R1A activ	PKA-R2B activ	MsrA inhibitor	MsrA act	MsrA inh confirm
C=CCCC1CN(Cc2ccc(OC)cc2)S(=O)(=O)c2c(Oc3cc(C)c(C)c(C)c3)cccc2O1 (stereo unspecified)	/	/	-0.3	/	/
O=C(O)c1cccc(Cn2c(Cl)c(/C=N/NC(=O)c3ccc(O)cc3)sc2=O)c1	-6.5	-4.1	8.5*	-7.4	5.5*
O=C(/C=C/c1cccs1)Nc1nncs1	0.7	1.6	5.9*	-6.1	3.8
O=C(O)c1ccc(NC2=C/C(=N/S(=O)(=O)c3cccs3)c3ccccc3C2=O)cc1	1.1	-4.8	62.2*	-1.8	65.9*
COc1ccc(C(=O)NCC2CCN(C(=O)C(=O)c3cccs3)CC2)c(OC)c1	/	/	0.6	/	/
Nc1[nH]c(C(=O)c2ccccc2)c(-c2ccc(Cl)c(F)c2)c1C(=O)c1c[nH]c2ccccc12	/	/	0.2	/	/
